Some test systems named below: DU-145 prostate; K-562 leukemia; MALME-3M melanoma; MDA-MB-231 breast; RXF 393 renal; SF-268 CNS; SF-295 CNS; SF-539 CNS; UACC-257 melanoma; M14 melanoma; HCT-15 colon; HT29 colon; SNB-75 CNS; SNB-19 CNS; U251 CNS; PC-3 prostate; SK-MEL-5 melanoma; UACC-62 melanoma; LOX IMVI melanoma; SK-MEL-28 melanoma.
What all share (assay): NCI-60 one-dose screen, 48 h (100 = growth as untreated, 0 = no growth, -100 = all killed)
What all share (details): 10 µM unless noted

Compounds without any hit were thinned out: in the full panel of roughly 83,000, 20% have a hit.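 Note: values are percent growth. 100 is the growth of untreated cells, values between 100 and 0 indicate rising inhibition; between -100 and 0 indicates cell death.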 A number with no mark means an inactive call. Active and inactive are the calls of the source. The calls were made as follows: active = growth percent below 10; inactive = the rest.

`CCOc1ccc(-c2nc3ccc(-c4nc5ccc(N6CCN(C)CC6)cc5[nH]4)cc3[nH]2)cc1OCC`: the growth in the assay on DU-145 prostate was 11.1%; in the assay with K-562 leukemia, 12.8%; with MALME-3M melanoma, -34.7% (active); with MDA-MB-231 breast, 19.4%; with RXF 393 renal, -37.8% (active); in the assay on SF-268 CNS, 19.3%. For the same compound, the growth with SF-295 CNS is 27.2%; with SF-539 CNS it was -42.7% (active); with UACC-257 melanoma, 6.87% (active); in the assay with M14 melanoma, 10%; in the assay on HCT-15 colon, 63.7%; in the assay with HT29 colon, 19.4%. The growth is 6.64% (active) with SNB-75 CNS; 8.93% (active) in the assay with SNB-19 CNS; 4.64% (active) in the assay with U251 CNS; 17.2% in the assay with PC-3 prostate; 8.43% (active) in the assay with SK-MEL-5 melanoma; -14.3% (active) with UACC-62 melanoma. The growth in the assay on LOX IMVI melanoma was -74.5% (active); in the assay on SK-MEL-28 melanoma it was -27.2% (active).
As for `NC(N)=N/N=C/CO`, the growth with DU-145 prostate was 101%; in the assay with K-562 leukemia, 99.2%; in the assay with MALME-3M melanoma it was 111%; in the assay with MDA-MB-231 breast, 111%; with RXF 393 renal, 109%; in the assay with SF-268 CNS, 105%. Moreover, the growth in the assay with SF-295 CNS is 103%; with SF-539 CNS it was 97.5%; in the assay on UACC-257 melanoma, 95.9%; with M14 melanoma, 99%; in the assay on HCT-15 colon, 106%; with HT29 colon, 98.4%. For the same compound, the growth is 89.9% in the assay with SNB-75 CNS; 111% in the assay on SNB-19 CNS; 105% with U251 CNS; 91.2% with PC-3 prostate; 102% in the assay with SK-MEL-5 melanoma; 113% in the assay with UACC-62 melanoma. Also, the growth in the assay on LOX IMVI melanoma is 93.1%; in the assay on SK-MEL-28 melanoma, 106%.
`Nc1ccc(S(=O)(=O)Nc2ccsc2-c2nc(-c3ccccc3)no2)cc1`: the growth was 76.5% with DU-145 prostate; 13.5% in the assay on K-562 leukemia; 70.5% with MALME-3M melanoma; 61.8% in the assay with MDA-MB-231 breast; 83.3% with RXF 393 renal; 67.2% with SF-268 CNS. In addition, the growth in the assay with SF-295 CNS is 69.8%; in the assay on SF-539 CNS it was 75.6%; in the assay on UACC-257 melanoma, 67.2%; with M14 melanoma it was 32.1%; in the assay on HCT-15 colon, 34.1%; in the assay on HT29 colon, 11.8%. Besides, the growth in the assay on SNB-75 CNS was 54.8%; with SNB-19 CNS, 69.3%; in the assay with U251 CNS, 41.7%; with PC-3 prostate, 53.1%; in the assay on SK-MEL-5 melanoma, 65.9%; in the assay with UACC-62 melanoma it was 50.7%. Besides, the growth in the assay with LOX IMVI melanoma was 68%; with SK-MEL-28 melanoma, 71.2%.
In the case of `CN1C[C@@H](c2ccc(Cl)cc2)[C@]2(NC(=S)N(c3ccc(F)c(Cl)c3)C2=O)[C@@]12C(=O)NC1C=CC(Cl)=C[C@H]12` (stereo not given in full), the growth was 67.3% in the assay on DU-145 prostate; 10.3% in the assay with K-562 leukemia; 91.2% with MALME-3M melanoma; 31.6% in the assay with MDA-MB-231 breast; 21.3% in the assay on RXF 393 renal; 54% in the assay on SF-268 CNS. Moreover, the growth was 46.8% with SF-295 CNS; 73.5% in the assay on SF-539 CNS; 65% with UACC-257 melanoma; -31.2% (active) in the assay on M14 melanoma; 48.5% in the assay with HCT-15 colon; 33.4% in the assay with HT29 colon. Also, the growth in the assay on SNB-75 CNS is 53.2%; in the assay with SNB-19 CNS, 47.2%; in the assay on U251 CNS, 59.9%; in the assay on PC-3 prostate, 8.42% (active); with SK-MEL-5 melanoma, 44.5%; in the assay with UACC-62 melanoma, 55.7%. The values for the growth in the assay on LOX IMVI melanoma and in the assay with SK-MEL-28 melanoma were 43.5% and 72.6%, respectively.
As for `N#Cc1cccc(-c2nc3ccccn3c2NCCN2CCOCC2)c1`, the growth is 106% in the assay with DU-145 prostate; 97.3% with K-562 leukemia; 108% in the assay with MALME-3M melanoma; 94.6% in the assay on MDA-MB-231 breast; 96.3% in the assay with RXF 393 renal; 90.3% in the assay on SF-268 CNS. Also, the growth with SF-295 CNS is 101%; with SF-539 CNS, 92.2%; with UACC-257 melanoma, 98.8%; in the assay on M14 melanoma, 89.9%; in the assay on HCT-15 colon, 105%; with HT29 colon it was 92.8%. In addition, the growth in the assay on SNB-75 CNS is 71.1%; in the assay with SNB-19 CNS, 100%; in the assay with U251 CNS, 98.2%; in the assay with PC-3 prostate, 89.5%; with SK-MEL-5 melanoma, 104%; with UACC-62 melanoma it was 95.5%. Also, the growth in the assay with LOX IMVI melanoma is 92.5%; with SK-MEL-28 melanoma it was 107%.
In the case of `CCc1nc2ccccc2[nH]1`, the growth is 125% with DU-145 prostate; 102% in the assay with K-562 leukemia; 122% with MALME-3M melanoma; 103% with MDA-MB-231 breast; 113% with RXF 393 renal; 103% in the assay on SF-268 CNS. Further, the growth in the assay with SF-295 CNS is 119%; with SF-539 CNS, 104%; with UACC-257 melanoma, 102%; in the assay on M14 melanoma, 99.8%; in the assay on HCT-15 colon, 108%; in the assay on HT29 colon, 108%. Besides, the growth is 91.1% in the assay on SNB-75 CNS; 98.3% in the assay with SNB-19 CNS; 106% in the assay on U251 CNS; 101% with PC-3 prostate; 110% with SK-MEL-5 melanoma; 98.9% with UACC-62 melanoma. Further, the results for the growth in the assay with LOX IMVI melanoma and with SK-MEL-28 melanoma were 107% and 105%, respectively.
With `Clc1ccc2[nH]c3c(NCCCN4CCOCC4)ncnc3c2c1`, the growth with DU-145 prostate is 87.3%; with K-562 leukemia, 31.6%; in the assay on MALME-3M melanoma, 93.9%; in the assay with MDA-MB-231 breast, 56.7%; with RXF 393 renal, 70.5%; in the assay on SF-268 CNS it was 99.6%. Further, the growth in the assay on SF-295 CNS was 64.7%; in the assay with SF-539 CNS, 95.4%; in the assay on UACC-257 melanoma it was 98.2%; in the assay on M14 melanoma it was 73.8%; with HCT-15 colon, 84.1%; in the assay on HT29 colon, 18.6%. Besides, the growth was 85% with SNB-75 CNS; 92.9% with SNB-19 CNS; 69.6% in the assay with U251 CNS; 75.6% with PC-3 prostate; 67% with SK-MEL-5 melanoma; 80.1% in the assay on UACC-62 melanoma. Moreover, the results for the growth in the assay on LOX IMVI melanoma and in the assay on SK-MEL-28 melanoma were 64.5% and 91.2%, respectively.
